# FLuc modulator = qHTS profiling assay for firefly luciferase inhibitor/activator using purifed enzyme and Km concentrations of substrates (counterscreen for miR-21 project); purified FLuc, Km substrates, luminescence inhibition; Potency, µM (titrated, usually from 57.5 µM), for inactives: at the highest dose activity change, negative = inhibition, usual class: inhibitors; hit rate 6.9% among 360,000; AID 588342, 2011;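 also: plate controls were vehicle for no effect and reference inhibitor for full effect; nearly all actives have a fitted effect of over 55% in size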
# Target sequence (P08659 whole entry, looked up): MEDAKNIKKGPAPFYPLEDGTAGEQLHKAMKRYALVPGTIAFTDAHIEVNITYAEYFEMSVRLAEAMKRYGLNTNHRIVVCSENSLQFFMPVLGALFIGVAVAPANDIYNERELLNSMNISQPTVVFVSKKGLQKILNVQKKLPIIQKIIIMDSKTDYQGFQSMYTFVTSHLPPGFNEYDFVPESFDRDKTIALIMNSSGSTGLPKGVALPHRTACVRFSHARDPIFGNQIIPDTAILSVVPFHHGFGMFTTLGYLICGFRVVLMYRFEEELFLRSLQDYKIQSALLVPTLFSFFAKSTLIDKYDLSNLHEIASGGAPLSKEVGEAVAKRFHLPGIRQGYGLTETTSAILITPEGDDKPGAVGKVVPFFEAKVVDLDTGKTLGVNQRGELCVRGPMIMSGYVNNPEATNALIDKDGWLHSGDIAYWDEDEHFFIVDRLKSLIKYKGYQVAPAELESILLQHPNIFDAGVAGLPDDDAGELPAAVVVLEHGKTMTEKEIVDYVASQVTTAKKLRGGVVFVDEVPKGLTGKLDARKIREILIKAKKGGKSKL
#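 Purified P. pyralis luciferase (10nM final) with 10uM D-luciferin and 10uM ATP (Km levels) in 50mM Tris acetate pH 7.5, 10mM Mg acetate, 0.01% Tween-20, 0.05% BSA; qHTS 6-point titration, ~60 µM downward; luminescence read.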
# NPC1 prom act = qHTS Assay for NPC1 Promoter Activators | Potency, µM (titrated, usually from 9.22 µM), inactives show at the top dose activation, usual class: activators | Huh7 NPC1 promoter luciferase reporter, 24 h | hit rate 2.4% among 320,000; also: % of control where 0% means no effect; nearly all actives have a fitted effect of over 60% in size
#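 Readout is luciferase luminescence, reflecting NPC1 promoter activation in stably transfected Huh7 cells after 24 h compound exposure at 37 °C in reduced-serum medium with 10% FBS.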
# Rab9 promoter act = qHTS Assay for Rab9 Promoter Activators; hit rate 2.8% among 320,000; Potency, µM (titrated, usually from 9.22 µM), inactives show top-dose activation, negative = inhibition, usual class: activators; Huh7 Rab9 promoter-luciferase reporter, luminescence, 24 h; also: % of control where 0% means no effect; nearly all actives have a fitted effect of over 60% in size
#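 Luciferase signal after 10 min detection reagent at ambient indicates Rab9 promoter upregulation; stably transfected Huh7 cells were treated 24 h with compound in DMSO at 37 °C, 5% CO2.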
# ELG1 genotoxic = qHTS screen for small molecules that induce genotoxicity in human embryonic kidney (HEK293T) cells expressing luciferase-tagged ELG1; HEK293T ELG1-luciferase reporter, luminescence, 16 h; Potency, µM (highest dose often 46 µM), for inactives: top-dose activity change, positive = activation, hits mostly activators; hit rate 1.3% among 330,000; also: % of control where 0% means no effect; nearly all actives have a fitted effect of over 60% in size
#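 Step 1: seed 2,000 HEK293T ELG1-luciferase cells per well. Step 2: add compound or DMSO, incubate 16 hr at 37 °C. Step 3: ONE-Glo, 30 min at room temperature, read luminescence.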
# p53 reactivator = qHTS assay for re-activators of p53 using a Luc reporter; H1299 p53-A138V BP100-luciferase reporter, luminescence, 24 h; Potency, µM (top dose mostly 92.2 µM), for the others: top-dose activity change, positive = activation, most hits filed as activators; hit rate 0.063% among 320,000; AID 504706, 2011; also: % of control where 0% means no effect; nearly all actives have a fitted effect of over 45% in size
#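 p53-null H1299 cells stably carrying temperature-sensitive p53-A138V and a BP100-luciferase reporter were pinned with compounds (4-point, 1:5 series) and held 24 hrs at 37 deg C. Luminescence was read 10 min after detection reagent.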
# SMN2 splice up = qHTS Assay for Enhancers of SMN2 Splice Variant Expression | Potency, µM (doses to about 46.1 µM), for the others: at the top dose activity change, positive = activation, actives largely listed as activators | HEK293 SMN2-luciferase splicing reporter, luminescence, 30-36 h | hit rate 2.8% among 210,000 | AID 1458, 2008; also: % of control where 0% means no effect; nearly all actives have a fitted effect of over 55% in size
#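 qHTS luciferase splicing reporter: luminescence rises when SMN2 exon 7 is included in transfected HEK293 cells. Compound exposure lasted 30-36 h at 37C, with 4.5 mM final sodium butyrate as control, followed by a ONE-Glo read.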
# * marks the source's active call; other numbers are inactive results; ? = inconclusive; nt = not tested or not shown; [ ] = remark or other dose. Shown are actives, neighbours in structure and some others; about 7.4% of the full set was active somewhere. Calls follow the shape of the dose curve; as a rule, active = well fitted curve in the direction sought with a large enough effect; inconclusive = small, poorly fitted or top-dose-only effect, or another doubt; inactive = no such curve, though single readings can be large; an effect the other way counts as inactive or inconclusive. Potency is read from the fitted curve at half-maximal effect.
SMILES,FLuc modulator,NPC1 prom act,Rab9 promoter act,ELG1 genotoxic,p53 reactivator,SMN2 splice up
Cc1cc(SCC(=O)N2CCN(C(=O)c3ccco3)CC2)c(C)cc1Br,4%,-6%,-9%,2%,-12%,nt
O=C(Nc1ccc(Cl)cc1C(=O)Nc1ccncc1)c1ccco1,-17%,2%,8%,-12%,-11%,32µM*
CCc1ccc(CN2CCc3nc(Nc4ccccc4)ncc3C2)cc1,-5%,nt,nt,nt,nt,nt
CCc1ccc(NC(=O)CSc2nc(C)c(C(=O)Nc3ccccc3)c(-c3ccc(OC)c(OC)c3)c2C#N)cc1,-2%,nt,nt,nt,nt,7%
COc1ccc(-c2nnc(-c3ccc(Br)o3)o2)cc1OC,?,27%,22%,?,15%,nt
Cn1nnnc1SCCCNCc1ccccc1OCc1ccccc1Cl,-5%,nt,nt,nt,nt,nt
CC(C)(C)c1ccc(C(=O)Nc2ccc(Oc3cccnc3)nc2)cc1,8.5µM*,-26%,-40%,-10%,-2%,nt
COc1cc(/C=N/NC(=O)c2ccccn2)ccc1OC(=O)c1ccccc1Br,4.8µM*,?,?,-5%,-9%,nt
COc1ccc(-c2cc(C(=O)OCC(=O)NC(C)C)c3ccccc3n2)cc1,6.7µM*,13%,20%,5%,1%,2%
N#Cc1nc(-c2ccc(COc3ccc(Cl)cc3)o2)oc1N1CCC(C(N)=O)CC1,-16%,nt,nt,nt,nt,nt
O=C(Nc1ccccc1)Nc1cccc(-c2nnco2)c1,15µM*,3%,17%,-3%,4%,nt
CNC(=S)Nc1ccc(-c2nc3ccc(C)cc3s2)cc1,1.3µM*,0.79µM*,0.4µM*,?,-1%,11µM*
COc1ccc(NC(=O)/C=C/c2ccco2)cn1,21µM*,3.2µM*,4µM*,?,4%,13µM*
Cc1cccc(C)c1NC(=O)CN(C)C(=O)c1ccccc1Sc1ccccc1C#N,-3%,?,-4%,-1%,4%,nt
O=C(Nc1nc(-c2ccc(F)c(F)c2)cs1)C1=COCCO1,?,20%,?,4%,?,nt
COc1cccc(CC(=O)Nc2ccc3nc(N4CCC(C)CC4)cc(C)c3c2)c1,-13%,nt,nt,nt,nt,-18%
COc1ccc2[nH]c(C)c(CCNS(=O)(=O)c3cc(F)ccc3OC)c2c1,-1%,nt,nt,nt,nt,11%
Cc1cc(=O)n2[nH]c(-c3ccc(C(C)(C)C)cc3)cc2n1,11µM*,20%,24%,6%,7%,-88%
COc1ccc(C(=O)CC2SC(N)=NC2=O)cc1 (stereo not given),-11%,5%,-6%,5%,3%,nt
O=C(OCc1cccc(C(F)(F)F)c1)c1cc(S(=O)(=O)N2CCOCC2)ccc1F,0%,-2%,-3%,0%,-3%,nt
Cc1cc(Nc2ccccc2)n(-c2nc3ccccc3[nH]2)n1,?,-1%,-12%,-2%,3%,6%
COC(=O)C(C)Sc1nc2ccsc2c(=O)n1Cc1ccccc1 (stereo not given),-3%,-7%,1%,-7%,-4%,nt
O=C(Nc1nc(-c2ccccn2)cs1)C1CC1,?,?,?,0%,22µM*,?
COc1ccc(-n2c(-c3ccc(F)cc3)cnc2SCC(=O)NCc2ccco2)cc1,24µM*,0%,14%,?,-3%,6%
CC(=O)Nc1ccc2nc(-c3ccccn3)[nH]c2c1,19µM*,3.5µM*,2.8µM*,?,18%,11µM*
SMILES,FLuc modulator,NPC1 prom act,Rab9 promoter act,ELG1 genotoxic,p53 reactivator,SMN2 splice up
Cc1nc2sc(-c3ccccc3)cc2c(=O)n1N,0.67µM*,0.1µM*,?,?,-3%,nt
Cc1sc(NC(=O)c2ccco2)c(C(=O)c2ccc(Cl)cc2)c1C,-9%,-1%,-2%,1%,1%,-19%
O=S(=O)(NCc1ccccn1)c1cc(C(F)(F)F)ccc1Cl,-3%,-3%,-2%,-1%,-3%,-5%
Cc1ccccc1-c1noc(-c2ccc(Cl)cc2)n1,1.1µM*,4µM*,2.8µM*,?,18%,11µM*
Nc1nc(Nc2cccc(Cl)c2)sc1C(=O)c1ccc(F)cc1,-10%,nt,nt,nt,nt,nt
O=C(Nc1cc2c(cc1Cl)OCCCO2)c1ccccc1,13µM*,?,2.8µM*,6.3µM*,?,11µM*
Nc1ccc(OCCc2ccccc2)cc1,-12%,?,?,17%,nt,nt
Cc1ccc(NC(=O)N2CCCC(c3ccccc3)C2)cc1 (stereo not given),12µM*,2%,23%,2%,1%,nt
CC(=O)NCCNC(=O)c1ccc(CSc2ccc(Cl)cc2)cc1,?,2.8µM*,2.8µM*,?,5%,13µM*
Cc1cc(C(=O)N2CCN(S(=O)(=O)c3ccc(C)c(C)c3)CC2)no1,2%,1%,0%,-2%,-6%,nt
COCCNC(=O)c1ccccc1-c1nc(-c2ccccc2OC)no1,?,?,0%,2%,12%,-28%
CNc1cc([N+](=O)[O-])ccc1OCc1ccccc1,19µM*,16%,16%,9%,9%,nt
COC(=O)C1CCN(C(=O)COC(=O)CNC(=O)c2ccc(Cl)cc2Cl)CC1,2%,-2%,-1%,-1%,-3%,nt
COc1ccc(-c2csc3nc(C)n(-n4cccc4)c(=O)c23)cc1OC,2%[2.3 µM],-7%,-2%,5%,-3%,29%
Cc1cc(C)cc(NC(=O)N2CCc3ccccc3C2)c1,19µM*,?,?,?,10%,nt
O=C(COC(=O)COc1ccccc1[N+](=O)[O-])Nc1ccc2c(c1)OCO2,nt,nt,nt,4%,9%,nt
Cc1cc(O)ccc1Nc1nc(-c2cccs2)cs1,0.54µM*,?,?,3.3µM*,1%,?
COc1ccc(C2=NN(C(C#N)c3ccc(OC)c(OC)c3)C(c3ccccc3)C2)cc1 (stereo not given),12µM*,14%,?,5.8µM*,?,95%
c1ccc(-c2noc(COc3ccc4c(c3)OCO4)n2)cc1,2.1µM*,4µM*,2.8µM*,9.2µM*,?,14µM*
O=C(COc1ccc(F)cc1)N1CCC(c2ccccc2)C1 (stereo not given),19µM*,29%,?,?,?,13µM*
Cc1ccc(-n2nnc3c(SCC(=O)NCc4ccco4)ncnc32)cc1,13µM*,0%,12%,1%,?,-7%

# Screening data as filed in PubChem.
